Measurements reported in PubChem BioAssay (EPA / NIEHS).
Inconclusive results are not listed. Some compounds were tested as several samples or in several runs, with calls that do not always agree. The source made the active and inactive calls. The calls were made as follows, unless noted: active = hit-call score of the fitted dose curve at least 0.9, where 1 is the maximum; inactive = score below 0.9.

What was measured:
[1] = CCTE_Shafer_MEA_acute_burst_percentage_std: CCTE's Neural Acute Assay for Standard Deviation of Burst Percentage, Shafer Lab (AID 2284018);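 also: fitted in the negative direction so actives lower burst percentage SD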
Summary of the method: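 Primary rat cortical neurons on 16-electrode MEA wells were recorded 40 min at baseline (DIV 13 or 15), then 40 min after compound (0.03-40 uM), at 37 C. Well value is SD across electrodes of spikes-in-bursts/total spikes; endpoint is percent change, DMSO-referenced.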

[2] = CCTE_Shafer_MEA_acute_per_network_burst_spike_number_mean: CCTE's Neural Acute Assay for Average Number of Spikes in a Network Burst, Shafer Lab (AID 2284019);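 as to AC50: curve fitted for loss of signal so actives reduce spikes per network burst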
Summary of the method: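 Primary rat cortical neurons on 16-electrode MEA wells, DIV 13 or 15, 37 C; 40-min baseline then 40-min recording with compound (0.03-40 uM). Spikes per network burst (total spikes/number of bursts) expressed as percent change from baseline, DMSO reference.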

[3] = CCTE_Shafer_MEA_acute_per_network_burst_electrodes_number_mean: CCTE's Neural Acute Assay for Mean Number of Electrodes in a Network Burst, Shafer Lab (AID 2284021);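 also: curves fitted for decreases only so hits reduce electrodes per burst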
Summary of the method: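 Rat primary cortical neurons on 16-electrode MEA wells were recorded 40 min at baseline on DIV 13 or 15, then 40 min after compound (0.03-40 uM), at 37 C. Value is percent change per well, fitted in loss direction versus DMSO.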

[4] = CCTE_Shafer_MEA_acute_network_burst_percentage: CCTE's Neural Acute Assay for Percentage of Network Bursts, Shafer Lab (AID 2284022);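 also: curves fitted for loss so actives lower network burst percentage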
Summary of the method: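 Primary rat cortical neurons on 16-electrode MEA wells, treated on DIV 13 or 15 with compound (0.03-40 uM); 40-min baseline and 40-min post-exposure recordings at 37 C. Value is percent change in spikes within network bursts versus baseline, DMSO negative control.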

[5] = CCTE_Shafer_MEA_acute_cross_correlation_area: CCTE's Neural Acute Assay for Area of Cross Correlation, Shafer Lab (AID 2284024);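 also: area under pooled inter-electrode spike cross-correlation near zero lag as percent change from own baseline; curves fitted for loss of cross-correlation area so actives lower synchrony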
Summary of the method: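 Primary rat cortical neurons on 48-well MEA plates (16 electrodes/well) were recorded 40 min at baseline on DIV 13 or 15, then 40 min with compound (0.03-40 uM) at 37 C; cross-correlation area expressed as percent change from baseline.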

[6] = CCTE_Shafer_MEA_acute_cross_correlation_HWHM: CCTE's Neural Acute Assay for Cross Correlation at Half Width at Half Maximum, Shafer Lab (AID 2284026);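 also: percent change per well from pre-dose baseline in spike cross-correlogram half width; hits are a decrease in cross-correlogram half width relative to DMSO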;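 as to outcome: spontaneous network firing of rat primary cortical neurons on multiwell microelectrode arrays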
Summary of the method: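 Primary rat cortical neurons on 16-electrode MEA wells; 40-min baseline on DIV 13 or 15, then 40-min recording with compound (0.03-40 uM) at 37 C. HWHM of spike cross-correlogram expressed as percent change from baseline per well, DMSO reference.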

[7] = CCTE_Shafer_MEA_acute_synchrony_index: CCTE's Neural Acute Assay for Synchrony, Shafer Lab (AID 2284027);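 also: network synchrony index of spontaneous spiking in primary rat cortical neurons on MEAs; fitted for loss of signal so actives lower synchrony relative to DMSO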
Summary of the method: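 Primary rat cortical neurons on 48-well MEAs, dosed at 0.03–40 uM on DIV 13 or 15. Spikes are recorded for 40 min at 37C before and after exposure, and synchrony index (0–1) is expressed as percent change from baseline per well.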

[8] = target: Estrogen receptor (Homo sapiens) (UniProt P03372); test: CCTE_Deisenroth_AIME_384WELL_LUC_Active: CCTE's 384-well Estrogen Receptor Transactivation Assay with AIME metabolic competence (ERTA luciferase; metabolism positive), Deisenroth Lab (AID 2284030; active = hit-call score of the fitted dose curve at least 0.9, where 1 is the maximum)
Sequence of Estrogen receptor (Homo sapiens) (P03372 whole entry, looked up): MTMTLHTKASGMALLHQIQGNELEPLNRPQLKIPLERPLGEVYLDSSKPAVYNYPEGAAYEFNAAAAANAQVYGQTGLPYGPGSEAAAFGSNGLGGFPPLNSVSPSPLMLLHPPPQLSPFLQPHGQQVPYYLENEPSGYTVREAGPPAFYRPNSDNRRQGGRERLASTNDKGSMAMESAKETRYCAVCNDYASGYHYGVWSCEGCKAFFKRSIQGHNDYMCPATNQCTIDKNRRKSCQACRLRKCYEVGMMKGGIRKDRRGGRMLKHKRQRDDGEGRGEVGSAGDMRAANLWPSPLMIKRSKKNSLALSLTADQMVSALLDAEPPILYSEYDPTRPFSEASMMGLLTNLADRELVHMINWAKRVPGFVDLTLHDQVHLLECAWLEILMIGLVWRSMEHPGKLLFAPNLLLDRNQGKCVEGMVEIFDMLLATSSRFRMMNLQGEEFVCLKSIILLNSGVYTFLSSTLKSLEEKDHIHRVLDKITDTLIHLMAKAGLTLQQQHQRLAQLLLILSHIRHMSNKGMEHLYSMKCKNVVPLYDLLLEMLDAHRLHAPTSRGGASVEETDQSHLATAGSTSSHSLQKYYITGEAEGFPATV
Summary of the method: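 Test chemicals (10-point series, 0.002 - 200 uM) were preincubated 2 hours with alginate-immobilized phenobarbital/beta-naphthoflavone-induced male Sprague Dawley rat liver S9; conditioned medium then went onto VM7Luc4E2 breast cells for 24 hour. Luciferase gain-of-signal fitted relative to 17beta-estradiol.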

[9] = CCTE_Deisenroth_AIME_96WELL_CTox_Active: Cytotoxicity Assessment (CTOX) in CCTE's 96-well Estrogen Receptor Transactivation Assay with AIME metabolic competence (metabolism positive), Deisenroth Lab (AID 2284028; active = hit-call score of the fitted dose curve at least 0.9, where 1 is the maximum)
Summary of the method: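 Chemicals (0.002–200 uM) were first incubated 2 h with alginate-immobilized phenobarbital/beta-naphthoflavone-induced male rat liver S9; conditioned medium then went onto VM7Luc4E2 cells for 24 h, with viability read by protease-substrate fluorescence, fitted bidirectionally.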

[10] = CCTE_Deisenroth_AIME_96WELL_CTox_Inactive: Cytotoxicity Assessment (CTOX) in CCTE's 96-well Estrogen Receptor Transactivation Assay without AIME metabolic competence (metabolism negative), Deisenroth Lab (AID 2284029; active = hit-call score of the fitted dose curve at least 0.9, where 1 is the maximum)
Summary of the method: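 Chemicals (0.002 - 200 uM, 10 points) incubated 2 h with alginate-water microspheres (no S9), then medium moved onto VM7Luc4E2 cells for 24 h. Viability by protease-substrate cleavage to fluorescent probe; bidirectional fitting.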

SMILES: Cc1[nH]cnc1C[C@H]1CCc2c(C)c3ccccc3n2C1=O
- outcome [1]: inactive
- outcome [2]: inactive
- AC50 [3]: 17.8 µM (active)
- AC50 [4]: 24.2 µM (active)
- outcome [5]: inactive
- AC50 [6]: 30.7 µM (active)
- AC50 [7]: 8.89 µM (active)

SMILES: CCCN(C1CCN(C(=O)C2CCNCC2)CC1)[C@@H]1CCc2ccc(OC)cc2C1
- AC50 [1]: 33.1 µM (active)
- outcome [2]: inactive
- AC50 [3]: 5 µM (active)
- AC50 [4]: 7.55 µM (active)
- outcome [5]: inactive
- outcome [6]: inactive
- AC50 [7]: 17.7 µM (active)

SMILES: O=c1[nH]c2ccc(S(=O)CCN3CCC(Cc4ccc(F)cc4)CC3)cc2o1 (stereo not drawn)
- outcome [8]: inactive

SMILES: COc1cccc(-c2ccc(/C=C\CN3CCCCCC3)cc2Cl)c1
- outcome [1]: inactive
- AC50 [2]: 3.94 µM (active)
- outcome [3]: inactive
- outcome [4]: inactive
- AC50 [5]: 3.7 µM (active)
- outcome [6]: inactive
- outcome [7]: inactive
- outcome [8]: inactive

SMILES: CC(C)=CCCC(C)=CC=O
- outcome [1]: inactive
- outcome [2]: inactive
- outcome [3]: inactive
- outcome [4]: inactive
- outcome [5]: inactive
- outcome [6]: inactive
- outcome [7]: inactive

SMILES: CCCCCCc1ccc(O)cc1O
- AC50 [1]: 27.8 µM (active)
- AC50 [2]: 6.93 µM (active)
- AC50 [3]: 8.5 µM (active)
- outcome [4]: inactive
- outcome [5]: inactive
- AC50 [6]: 20 µM (active)
- AC50 [7]: 6.73 µM (active)

SMILES: Cn1cnc([N+](=O)[O-])c1Sc1ncnc2nc[nH]c12
- outcome [1]: inactive
- outcome [2]: inactive
- outcome [3]: inactive
- outcome [4]: inactive
- outcome [5]: inactive
- outcome [6]: inactive
- outcome [7]: inactive

SMILES: O=C(O)c1cccc(Oc2ccccc2)c1
- outcome [8]: inactive

SMILES: CC(C)CCO
- outcome [8]: inactive

SMILES: CCCC(=O)OCC
- outcome [8]: inactive

SMILES: C=CC(=C)CCC=C(C)C
- outcome [8]: inactive

SMILES: CCCCCCCCCCCCc1ccccc1
- outcome [1]: inactive
- outcome [2]: inactive
- outcome [3]: inactive
- outcome [4]: inactive
- outcome [5]: inactive
- outcome [6]: inactive
- outcome [7]: inactive

SMILES: COc1ccc2sc(C(=O)Nc3nnn[nH]3)c(OC(C)C)c2c1
- outcome [1]: inactive
- outcome [2]: inactive
- outcome [3]: inactive
- outcome [4]: inactive
- outcome [5]: inactive
- outcome [6]: inactive
- outcome [7]: inactive
- outcome [8]: inactive

SMILES: O=C(O)CCN(C1(C(=O)NO)CCCC1)S(=O)(=O)c1ccc(Oc2ccc(F)cc2)cc1
- outcome [1]: inactive
- outcome [2]: inactive
- outcome [3]: inactive
- outcome [4]: inactive
- outcome [5]: inactive
- outcome [6]: inactive
- outcome [7]: inactive

SMILES: Cn1c(=O)c2c(ncn2C)n(C)c1=O
- AC50 [1]: 20 µM (active)
- outcome [2]: inactive
- outcome [3]: inactive
- outcome [4]: inactive
- outcome [5]: inactive
- outcome [6]: inactive
- outcome [7]: inactive
- outcome [9]: inactive
- outcome [10]: inactive

SMILES: CCCCCCCCO
- outcome [8]: inactive

SMILES: CC[C@H]1OC(=O)[C@H](C)[C@@H](O[C@H]2C[C@@](C)(OC)[C@@H](O)[C@H](C)O2)[C@H](C)[C@@H](O[C@@H]2O[C@H](C)C[C@H](N(C)C)[C@H]2O)[C@](C)(O)C[C@@H](C)C(=O)[C@H](C)[C@@H](O)[C@]1(C)O
- outcome [1]: inactive
- outcome [2]: inactive
- outcome [3]: inactive
- outcome [4]: inactive
- outcome [5]: inactive
- outcome [6]: inactive
- outcome [7]: inactive

SMILES: O=c1n(CC2CO2)c(=O)n(CC2CO2)c(=O)n1CC1CO1 (stereo not drawn)
- outcome [8]: inactive

SMILES: Nc1ccc(Nc2ccccc2)cc1
- AC50 [8]: 114 µM (active)

SMILES: Cc1ccc(N)cc1O
- outcome [8]: inactive

SMILES: O=C(O)c1cc(N=Nc2ccc(S(=O)(=O)Nc3ccccn3)cc2)ccc1O
- outcome [1]: inactive
- outcome [2]: inactive
- outcome [3]: inactive
- outcome [4]: inactive
- outcome [5]: inactive
- outcome [6]: inactive
- outcome [7]: inactive

SMILES: CCOC(=O)c1ccc(C2CCC(NC[C@H](O)COc3ccc(O)c(NS(C)(=O)=O)c3)CC2)cc1 (stereo partly drawn)
- outcome [1]: inactive
- outcome [2]: inactive
- outcome [3]: inactive
- outcome [4]: inactive
- outcome [5]: inactive
- outcome [6]: inactive
- AC50 [7]: 28.8 µM (active)

SMILES: Cn1c(=O)cc(Oc2ccc(F)cc2F)c2cnc(NCC(C)(C)O)nc21
- outcome [8]: inactive

SMILES: CC[C@H]1CC[C@H](NCc2cc3c(cc2OC)[C@H]2C[C@H]2C(=O)N3C)[C@H](c2ccccc2)N1
- outcome [1]: inactive
- outcome [2]: inactive
- outcome [3]: inactive
- outcome [4]: inactive
- outcome [5]: inactive
- AC50 [6]: 20 µM (active)
- outcome [7]: inactive

SMILES: O=P(OC(CCl)CCl)(OC(CCl)CCl)OC(CCl)CCl
- AC50 [1]: 31.6 µM (active)
- outcome [1]: inactive
- outcome [2]: inactive
- outcome [3]: inactive
- outcome [4]: inactive
- outcome [5]: inactive
- AC50 [6]: 23.5 µM (active)
- outcome [6]: inactive
- AC50 [7]: 23 µM (active)
- outcome [7]: inactive

SMILES: CCC(C)(C)C(=O)O[C@H]1C[C@@H](C)C=C2C=C[C@H](C)[C@H](CC[C@@H]3C[C@@H](O)CC(=O)O3)[C@H]21
- outcome [1]: inactive
- outcome [2]: inactive
- outcome [3]: inactive
- outcome [4]: inactive
- outcome [5]: inactive
- outcome [6]: inactive
- outcome [7]: inactive

SMILES: CCCCC(CC)COC(=O)CCCCCCCCC(=O)OCC(CC)CCCC (stereo not drawn)
- outcome [1]: inactive
- outcome [2]: inactive
- outcome [3]: inactive
- outcome [4]: inactive
- outcome [5]: inactive
- outcome [6]: inactive
- outcome [7]: inactive

SMILES: On1ccccc1=S
- outcome [1]: inactive
- outcome [2]: inactive
- outcome [3]: inactive
- outcome [4]: inactive
- outcome [5]: inactive
- outcome [6]: inactive
- outcome [7]: inactive
